We go through 15 compounds from PubChem BioAssay (NCATS).

What is called viability is a read-out of living cells in per cent, often relative to untreated cells.

Test [1] is described as follows: Quantitative High-Throughput drug screen in 47 multiple myeloma cell lines against the NCATS MIPE library collection: KMS12PE_JCRB cell viability assay (AID 1918972). Further: nearly all actives have a fitted effect of over 30% in size. Further: potency means the concentration at half of the fitted maximal effect. The method in brief: (§1)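 Steps: seed 500 cells per well; pin-transfer MIPE 4.0 library; incubate 48 h at 37C, 5% CO2, humidified; add CellTiter-Glo, 5 min room temperature; read luminescence.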
Test [2] is described as follows: Quantitative High-Throughput drug screen in 47 multiple myeloma cell lines against the NCATS MIPE library collection: KMS20_JCRB cell viability assay (AID 1918973). Further: nearly all actives have a fitted effect of over 45% in size. In short, it runs like this:
as §1

The nature of test [3]: Quantitative High-Throughput drug screen in 47 multiple myeloma cell lines against the NCATS MIPE library collection: MMM1_PLB cell viability assay (AID 1918976). Further: potency means the concentration at half of the fitted maximal effect; nearly all actives have a fitted effect of over 35% in size. In short, it runs like this: (§2)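 Inhibition of viability over 48 h was scored by ATP content (CellTiter-Glo) in 500-cell wells. Zero and full viability were defined by media-only and DMSO-only wells.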
Test [4] can be described thus: Quantitative High-Throughput drug screen in 47 multiple myeloma cell lines against the NCATS MIPE library collection: MOLP8_DSMZ cell viability assay (AID 1918977). Further: nearly all actives have a fitted effect of over 45% in size. Further: potency means the concentration at half of the fitted maximal effect. The method in brief: as §2
Test [5] can be described thus: Quantitative High-Throughput drug screen in 47 multiple myeloma cell lines against the NCATS MIPE library collection: NCIH929_DSMZ cell viability assay (AID 1918978). Further: nearly all actives have a fitted effect of over 35% in size. Further: potency means the concentration at half of the fitted maximal effect. In short, it runs like this: as §2
Test [6] in a line: Quantitative High-Throughput drug screen in 47 multiple myeloma cell lines against the NCATS MIPE library collection: OCIMY1_PLB cell viability assay (AID 1918979). Further: nearly all actives have a fitted effect of over 35% in size. Further: potency means the concentration at half of the fitted maximal effect. The method in brief: as §2
Test [7] is described as follows: Quantitative High-Throughput drug screen in 47 multiple myeloma cell lines against the NCATS MIPE library collection: MM1S_ATCC cell viability assay (AID 1918980). Further: nearly all actives have a fitted effect of over 45% in size. Further: potency means the concentration at half of the fitted maximal effect. In short, it runs like this:
as §2

Test [8] in a line: Quantitative High-Throughput drug screen in 47 multiple myeloma cell lines against the NCATS MIPE library collection: KMS28PE_JCRB cell viability assay (AID 1918983). Further: nearly all actives have a fitted effect of over 35% in size. Further: potency means the concentration at half of the fitted maximal effect. In short, it runs like this:
as §2

Test [9] is described as follows: Quantitative High-Throughput drug screen in 47 multiple myeloma cell lines against the NCATS MIPE library collection: KMS34_JCRB cell viability assay (AID 1918985). Further: nearly all actives have a fitted effect of over 40% in size. Further: potency means the concentration at half of the fitted maximal effect. In short, it runs like this:
as §2

The nature of test [10]: Quantitative High-Throughput drug screen in 47 multiple myeloma cell lines against the NCATS MIPE library collection: OPM1_PLB cell viability assay (AID 1918989). Further: nearly all actives have a fitted effect of over 40% in size. Further: potency means the concentration at half of the fitted maximal effect. The method in brief: as §2
Test [11] in a line: Quantitative High-Throughput drug screen in 47 multiple myeloma cell lines against the NCATS MIPE library collection: SKMM1_PLB cell viability assay (AID 1919863). Further: nearly all actives have a fitted effect of over 35% in size. Further: potency means the concentration at half of the fitted maximal effect. The settings on record: SKMM1 myeloma viability, CellTiter-Glo ATP, 48 h; viability: active compounds read low. In short, it runs like this: as §2
Test [12] is described as follows: Quantitative High-Throughput drug screen in 47 multiple myeloma cell lines against the NCATS MIPE library collection: U266_ATCC cell viability assay (AID 1919864). Further: nearly all actives have a fitted effect of over 35% in size. Further: potency means the concentration at half of the fitted maximal effect. The method in brief: as §2
Test [13] is described as follows: Quantitative High-Throughput drug screen in 47 multiple myeloma cell lines against the NCATS MIPE library collection: KMS26_JCRB cell viability assay (AID 1918975). Further: nearly all actives have a fitted effect of over 45% in size. Further: potency means the concentration at half of the fitted maximal effect. The method in brief: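 Myeloma cell lines, 500 cells per well, exposed to MIPE 4.0 library compounds for 48 h at 37C, 5% CO2. Viability from ATP by CellTiter-Glo luminescence; normalised to DMSO (100%) and media-only (0%) wells.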

Test [14] is described as follows: Quantitative High-Throughput drug screen in 47 multiple myeloma cell lines against the NCATS MIPE library collection: MM1R_ATCC cell viability assay (AID 1918981). Further: nearly all actives have a fitted effect of over 35% in size. Further: potency means the concentration at half of the fitted maximal effect. The method in brief:
as §2

The nature of test [15]: Quantitative High-Throughput drug screen in 47 multiple myeloma cell lines against the NCATS MIPE library collection: LP1_DSMZ cell viability assay (AID 1918982). Further: nearly all actives have a fitted effect of over 35% in size. Further: potency means the concentration at half of the fitted maximal effect. In short, it runs like this:
as §2

The nature of test [16]: Quantitative High-Throughput drug screen in 47 multiple myeloma cell lines against the NCATS MIPE library collection: L363_DSMZ cell viability assay (AID 1918984). Further: nearly all actives have a fitted effect of over 40% in size. Further: potency means the concentration at half of the fitted maximal effect. In short, it runs like this: as §2
Test [17] can be described thus: Quantitative High-Throughput drug screen in 47 multiple myeloma cell lines against the NCATS MIPE library collection: OCIMY7_PLB cell viability assay (AID 1918987). Further: nearly all actives have a fitted effect of over 65% in size. Further: potency means the concentration at half of the fitted maximal effect. The method in brief:
as §2

Test [18] can be described thus: Quantitative High-Throughput drug screen in 47 multiple myeloma cell lines against the NCATS MIPE library collection: XG6_PLB cell viability assay (AID 1919865). Further: nearly all actives have a fitted effect of over 40% in size. Further: potency means the concentration at half of the fitted maximal effect. The method in brief: as §2
A short description of test [19]: Quantitative High-Throughput drug screen in 47 multiple myeloma cell lines against the NCATS MIPE library collection: KMS21BM_JCRB cell viability assay (AID 1918974). Further: potency means the concentration at half of the fitted maximal effect. The settings on record: ATP luminescence, 48 h; viability: at 45.8 µM (top of the series) unless noted. The method in brief: as §1
The nature of test [20]: Quantitative High-Throughput drug screen in 47 multiple myeloma cell lines against the NCATS MIPE library collection: OCIMY5_PLB cell viability assay (AID 1918988).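 Further: 100% = DMSO-treated wells and 0% = wells with media alone; nearly all actives have a fitted effect of over 65% in size.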 In short, it runs like this:
as §2

Results filed as inconclusive are left out. Values without a mark were called inactive. The source made the active and inactive calls. The call rests on the fitted dose curve; in most records, active means well fitted curve in the direction sought with a large enough effect; inconclusive means small, poorly fitted or top-dose-only effect, or another doubt; inactive means no such curve, though single readings can be large; an effect the other way counts as inactive or inconclusive.

With `Cc1nc(-c2ccc(OCC(C)C)c(C#N)c2)sc1C(=O)O`, the Potency entry in [1], in [2], in [5], in [6], in test [7] and in test [8] was “inactive” throughout. Further, the Potency result in [9], in test [10] and in test [12] was “inactive” each time. In addition, the Potency in test [3] is 6.62 µM (active); in test [4] it was 2.96 µM (active). For the same compound, the viability in test [11] was 114%.

`O=Nc1c(-c2c(O)[nH]c3cc(Br)ccc23)[nH]c2ccccc12`: the Potency is 1.18 µM (active) in test [1]; 18.7 µM (active) in [13]; 20.9 µM (active) in test [3]; 16.6 µM (active) in test [4]; 2.64 µM (active) in test [5]; 11.8 µM (active) in [7]. In addition, the Potency is 16.6 µM (active) in test [14]; 13.2 µM (active) in [15]; 23.5 µM (active) in test [8]; 4.69 µM (active) in test [16]; 3.32 µM (active) in test [9]; 1.87 µM (active) in test [17]. In addition, the Potency in [10] is 5.26 µM (active); in [11] it was 20.9 µM (active); in test [12], 16.6 µM (active); in test [18], 3.32 µM (active).

Turning to `O=C(c1ccccc1)c1ccc2n1CCC2C(=O)O` (stereo not drawn), the Potency entry in [1], in test [19], in [4], in test [6], in test [15] and in test [8] was “inactive” each time. Further, the Potency entry in [16] and in test [9] was “inactive” in each case. Also, the Potency in test [13] was 1.48 µM (active); in test [3], 0.743 µM (active); in test [5], 5.26 µM (active); in [7], 1.05 µM (active); in [14], 2.09 µM (active); in [17], 7.43 µM (active). Further, the Potency was 20.9 µM (active) in [10], 3.72 µM (active) in test [12] and 9.35 µM (active) in [18]. In test [11], the viability is 105%.

With `c1ccc2[nH]c(-c3cscn3)nc2c1`, the Potency entry in test [1], in test [2], in test [4], in [5], in test [14] and in test [15] was “inactive” in each case. The Potency result in [8], in test [9], in [17], in test [20], in test [10] and in [18] was “inactive” throughout. Also, the viability in test [11] was 120%.

Consider `COc1cc(OC)c(C(=O)CCCN2CCCC2)c(OC)c1`, for which the Potency result in test [1], in [4], in test [5], in test [14], in [15] and in [9] was “inactive” in each case. Besides, the Potency result in test [20], in test [10], in test [12] and in test [18] was “inactive” throughout. In addition, the Potency in [19] is 18.7 µM (active); in test [7] it was 16.6 µM (active).

On to `CCC1=C(C)CN(C(=O)NCCc2ccc(S(=O)(=O)NC(=O)NC3CCC(C)CC3)cc2)C1=O` (stereo not drawn), for which the Potency result in test [1], in test [19], in [13], in [5], in test [6] and in test [7] was “inactive” each time. Besides, the Potency entry in [14], in test [15], in [8], in test [16], in test [9] and in test [10] was “inactive” each time. Besides, the Potency result in test [12] was “inactive”.

For the compound `Cc1cc(=O)oc2cc(O)ccc12`, the Potency entry in test [1], in test [13], in [4], in test [5], in test [15] and in [8] was “inactive” in each case. Also, the Potency entry in test [16], in test [20], in test [10], in test [12] and in test [18] was “inactive” in each case. For the same compound, the Potency is 0.296 µM (active) in test [3] and 6.62 µM (active) in [14]. For the same compound, the viability in [11] is 114%.

For `CC1=C(C(=O)O)N2C(=O)[C@@H](NC(=O)[C@H](N)C3=CCC=CC3)[C@H]2SC1`, the Potency entry in test [1], in test [13], in test [4], in test [5], in [6] and in [14] was “inactive” throughout. The Potency entry in test [15], in test [9], in [20] and in [10] was “inactive” each time. Moreover, in test [11], the viability is 126%.

Turning to `O=C(O)c1cn(-c2ccc(F)cc2)c2cc(N3CCNCC3)c(F)cc2c1=O`, the Potency entry in test [1], in [13], in [5], in [6], in test [14] and in test [15] was “inactive” throughout. The Potency entry in test [8], in test [17], in [10] and in [18] was “inactive” throughout. In addition, the figures for the Potency in test [3] and in test [7] were 11.8 µM (active) and 20.9 µM (active), respectively.

For `O=C1c2c(O)cc(O)cc2OC(c2ccc(O)c(O)c2)C1O` (stereo not drawn), the Potency entry in test [1], in test [13], in [4], in [6], in test [15] and in test [20] was “inactive” each time. For the same compound, the Potency result in [10] and in test [12] was “inactive” throughout. Also, the Potency in test [17] is 14.8 µM (active).

In the case of `CCCCc1ccc2nc(NC(=O)OC)[nH]c2c1`, the Potency in [1] was 0.0047 µM (active); in test [13] it was 1.48 µM (active); in test [3], 3.32 µM (active); in [14], 0.059 µM (active); in [15] it was 0.0187 µM (active); in test [8], 0.0148 µM (active). The Potency was 0.0148 µM (active) in test [9], 0.0209 µM (active) in test [10], 0.0469 µM (active) in [11] and 0.743 µM (active) in [12].

`CC(C)[N+]1(C)[C@@H]2CC[C@H]1CC(OC(=O)C(CO)c1ccccc1)C2` (stereo partly drawn): the figures for the Potency in [1] and in [16] were 16.6 µM (active) and 14.8 µM (active), respectively. In addition, the Potency result in test [13], in test [4], in [7], in test [14], in test [15] and in test [8] was “inactive” each time. Moreover, the Potency entry in test [9], in [20], in test [12] and in test [18] was “inactive” throughout. The viability in test [11] was 150%.

For `O=c1oc2cc(O)ccc2s1`, the Potency result in test [1], in test [13], in [5], in test [14], in test [8] and in [16] was “inactive” in each case. Moreover, the Potency entry in [10] and in test [18] was “inactive” throughout. Besides, the Potency in test [3] is 16.6 µM (active); in test [7], 0.935 µM (active).

Take `CC[C@]1(O)C[C@H]2CN(CCc3c([nH]c4ccccc34)[C@@](C(=O)OC)(c3cc4c(cc3OC)N(C=O)[C@H]3[C@@](O)(C(=O)OC)[C@H](OC(C)=O)[C@]5(CC)C=CCN6CC[C@]43[C@@H]65)C2)C1`: the Potency was 0.0743 µM (active) in test [1]; 0.0372 µM (active) in [13]; 1.05 µM (active) in test [3]; 0.059 µM (active) in test [6]; 0.0047 µM (active) in [8]; 0.132 µM (active) in [16]. For the same compound, the Potency in test [9] is 0.0019 µM (active); in test [17] it was 0.0235 µM (active); in test [10] it was 0.0053 µM (active); in test [11], 0.0053 µM (active). For the same compound, the Potency result in [18] is “inactive”.

Turning to `Cc1cccc(C)c1OCC(=O)N[C@@H](Cc1ccccc1)[C@@H](O)C[C@H](Cc1ccccc1)NC(=O)[C@H](C(C)C)N1CCCNC1=O`, the Potency was 6.62 µM (active) in test [1]; 18.7 µM (active) in [13]; 16.6 µM (active) in test [3]; 20.9 µM (active) in [7]; 20.9 µM (active) in test [8]; 11.8 µM (active) in [17]. Besides, the Potency in test [10] was 18.7 µM (active). In addition, the Potency result in test [20] and in [12] was “inactive” each time.
